Calls of active or inactive are those of the source.
Tests used:
[1] = test system: Plasmodium falciparum Sir2 (PF13_0152, Sir2A); assay: pfSir2 binders on small-molecule microarrays, primary screen, biochemical, small-molecule microarray, 635 nm fluorescence (AID 1098); settings: small-molecule microarray binding, fluorescence 635 nm; higher = more signal;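 note: score merges spot fluorescence intensity with its signal-to-noise ratio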
[2] = small-molecule microarray binders of probe aDKK1, primary screen, biochemical, biotinylated probe, 635/667 nm fluorescence (AID 1099); settings: higher = more signal;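 note: score merges 667nm spot fluorescence with signal to noise across triplicate slides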
[3] = small-molecule microarray binders of probe aCHRDL2, primary screen, biochemical, biotinylated probe, 635/667 nm fluorescence (AID 1100); settings: higher = more signal
[4] = splicing luciferase reporter signal modulators, primary screen, spliceosome inhibition project, cell-based, HEK293, splice +/- reporter (AID 1101); settings: luminescence, 24 h, higher = more signal, called active from +8 up or from −8 down;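 note: HEK293 cells carrying a splicing-competent luciferase reporter gene; test concentration not given here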
[5] = target: Fibroblast growth factor 10 (Homo sapiens) (UniProt O15520); assay: FGF10 binders on small-molecule microarrays, primary screen, biochemical, small-molecule microarray, 635 nm fluorescence (AID 1102); settings: FGF10 binding, fluorescence 635 nm, higher = more signal
[6] = test system: glycogen synthase kinase-3 (GSK3A per assay name; protocol says GSK3B); assay: GSK3 binders on small-molecule microarrays, primary screen, biochemical, small-molecule microarray, 635 nm fluorescence, GSK3A (AID 1103); settings: small-molecule microarray binding, fluorescence 635 nm; higher = more signal; note: the record names both GSK3A and GSK3B
[7] = target: Epidermal growth factor receptor (Homo sapiens) (UniProt P00533); assay: EGFR binders on small-molecule microarrays, primary screen, biochemical, small-molecule microarray, 635 nm fluorescence (AID 1104); settings: EGFR binding, higher = more signal;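 note: score merges 667 nm emission intensity with spot signal to noise over triplicate slides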
[8] = target: Follistatin-related protein 3 (Homo sapiens) (UniProt O95633); assay: FSTL3 binders on small-molecule microarrays, primary screen, biochemical, small-molecule microarray, 635 nm fluorescence (AID 1105); settings: FSTL3 binding, higher = more signal;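 note: score merges emission near 667 nm and signal to noise per printed spot across three slides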
[9] = target: Dickkopf-related protein 1 (Homo sapiens) (UniProt O94907); assay: DKK1 binders on small-molecule microarrays, primary screen, biochemical, small-molecule microarray, 635 nm fluorescence scan (AID 1106); settings: DKK1 binding, higher = more signal;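 note: score merges emission near 667 nm with signal to noise over three replicate slides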
[10] = test system: Inhibin beta A chain (activin A); assay: INHBA (activin A) binders on microarrays, primary screen, biochemical, small-molecule microarray, 635 nm fluorescence scan (AID 1107); settings: small-molecule microarray binding, higher = more signal;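 note: mouse activin A protein probed at 4.33 µg/mL on printed slides; score merges bound-protein fluorescence near 667 nm with spot signal-to-noise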
[11] = test system: Human papillomavirus type 1a protein E7 (residues 44-93); assay: HPV1a E7 fragment binders on microarrays, primary screen, biochemical, small-molecule microarray, residues 44-93, 635 nm fluorescence (AID 1108); settings: small-molecule microarray binding, fluorescence 635 nm; higher = more signal;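 note: E7 fragment applied at 1 µg/mL in TBST for 1 h at 4 C; score combines spot fluorescence with its signal to noise ratio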
[12] = modulators of HCV replicon luciferase signal, primary screen, HCV replication inhibitor project, Huh7 cells, luciferase reporter (AID 1109); settings: 48 h, higher = more signal;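 note: huh7 hepatoma cells harbouring a luciferase neomycin HCV replicon reporter; luciferase luminescence as measure of HCV replicon replication; test concentration not given here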
[13] = target: Left-right determination factor 2 (Homo sapiens) (UniProt O00292); assay: LEFTY2 binders on small-molecule microarrays, primary screen, biochemical, small-molecule microarray, 635 nm fluorescence scan (AID 1110); settings: LEFTY2 binding, higher = more signal
[14] = target: Calmodulin-1 (Homo sapiens) (UniProt P0DP23); assay: CALM1 binders on microarrays, EGTA buffer, profiling panel, biochemical, small-molecule microarray, Cy5-labelled CALM1 (AID 1111); settings: Cy5-CALM1 binding fluorescence, higher = more signal;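 note: labelled calmodulin applied in Tris saline Tween buffer holding calcium plus EGTA and DTT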
[15] = target: Calmodulin-1 (Homo sapiens) (UniProt P0DP23); assay: calcium-bound CALM1 binders on microarrays, profiling panel, artefact control for SMM control-protein annotation, biochemical, small-molecule microarray, Cy5-labelled CALM1, plus calcium (AID 1112); settings: Cy5-CALM1 binding fluorescence, higher = more signal;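 note: score merges spot fluorescence with signal to noise from triplicate slides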
[16] = small-molecule microarray binders of probe aWnt5a, primary screen, biochemical, biotinylated probe, 635/667 nm fluorescence (AID 1113); settings: higher = more signal;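 note: score merges 667 nm fluorescence intensity with signal-to-noise per printed feature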
[17] = small-molecule microarray binders of probe aShh, primary screen, biochemical, biotinylated probe, 635/667 nm fluorescence (AID 1114); settings: higher = more signal;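 note: probe is biotin-labelled aShh protein from a stem cell growth factor screen; measures binding of labelled protein to compounds printed on the slide; score merges feature fluorescence at 667 nm with signal-to-noise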
[18] = small-molecule microarray binders of probe aNog, primary screen, biochemical, biotinylated probe, 635/667 nm fluorescence (AID 1115); settings: higher = more signal;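 note: probe is biotinylated aNog protein used at 0.15 µg/mL for 1 h at 4 C; z-score combines 667 nm fluorescence of each spot with its signal to noise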
[19] = target: Torsin-1A-interacting protein 1 (Homo sapiens) (UniProt Q5JTV8); assay: LAP1 binders from COS7 cell lysate, primary screen, small-molecule microarray, 635/667 nm fluorescence (AID 1116); settings: COS7-hLAP1 lysate binding, 635 nm fluorescence, higher = more signal
[20] = target: Alpha-bungarotoxin (Bungarus multicinctus) (UniProt P60615); assay: alpha-bungarotoxin binders on microarray, profiling panel, artefact control for SMM control protein annotation, biochemical, small-molecule microarray, Alexa647 label, 635/667 nm fluorescence (AID 1117); settings: alpha-BTX-A647 binding fluorescence, higher = more signal
Alpha-bungarotoxin (Bungarus multicinctus), sequence (P60615 whole entry, looked up): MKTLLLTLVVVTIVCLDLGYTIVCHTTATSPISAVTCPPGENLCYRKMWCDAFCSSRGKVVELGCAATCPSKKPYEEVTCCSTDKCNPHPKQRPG

Fibroblast growth factor 10 (Homo sapiens), sequence (O15520 whole entry, looked up): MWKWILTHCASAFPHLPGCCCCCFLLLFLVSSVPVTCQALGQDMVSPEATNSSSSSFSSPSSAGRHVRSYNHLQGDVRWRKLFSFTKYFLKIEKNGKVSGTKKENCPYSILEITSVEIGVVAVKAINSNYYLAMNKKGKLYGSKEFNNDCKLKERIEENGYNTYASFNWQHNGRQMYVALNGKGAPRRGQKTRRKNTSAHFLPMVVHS
Follistatin-related protein 3 (Homo sapiens), sequence (O95633 whole entry, looked up): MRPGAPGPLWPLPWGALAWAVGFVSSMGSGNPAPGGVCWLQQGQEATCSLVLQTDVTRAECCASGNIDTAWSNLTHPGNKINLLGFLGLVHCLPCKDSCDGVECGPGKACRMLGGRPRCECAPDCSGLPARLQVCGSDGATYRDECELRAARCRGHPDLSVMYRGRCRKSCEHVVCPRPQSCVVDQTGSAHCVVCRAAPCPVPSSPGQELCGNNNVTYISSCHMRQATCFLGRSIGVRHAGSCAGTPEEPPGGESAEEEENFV
Torsin-1A-interacting protein 1 (Homo sapiens), sequence (Q5JTV8 whole entry, looked up): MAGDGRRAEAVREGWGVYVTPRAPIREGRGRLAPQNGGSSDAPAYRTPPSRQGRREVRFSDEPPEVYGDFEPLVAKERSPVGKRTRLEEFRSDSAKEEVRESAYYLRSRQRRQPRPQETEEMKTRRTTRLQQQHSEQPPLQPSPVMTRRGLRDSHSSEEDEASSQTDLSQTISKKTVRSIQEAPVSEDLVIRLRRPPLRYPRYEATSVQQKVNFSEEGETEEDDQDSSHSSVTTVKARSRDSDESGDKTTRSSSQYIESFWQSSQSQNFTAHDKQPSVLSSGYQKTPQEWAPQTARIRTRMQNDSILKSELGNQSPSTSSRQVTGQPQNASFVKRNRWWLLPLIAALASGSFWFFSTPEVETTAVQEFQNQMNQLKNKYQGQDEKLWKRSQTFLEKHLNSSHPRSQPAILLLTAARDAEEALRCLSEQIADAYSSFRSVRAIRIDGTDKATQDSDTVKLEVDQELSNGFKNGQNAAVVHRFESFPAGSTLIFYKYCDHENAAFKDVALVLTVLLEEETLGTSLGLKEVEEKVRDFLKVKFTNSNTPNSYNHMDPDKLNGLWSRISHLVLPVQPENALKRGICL
Epidermal growth factor receptor (Homo sapiens), sequence (P00533 whole entry, looked up): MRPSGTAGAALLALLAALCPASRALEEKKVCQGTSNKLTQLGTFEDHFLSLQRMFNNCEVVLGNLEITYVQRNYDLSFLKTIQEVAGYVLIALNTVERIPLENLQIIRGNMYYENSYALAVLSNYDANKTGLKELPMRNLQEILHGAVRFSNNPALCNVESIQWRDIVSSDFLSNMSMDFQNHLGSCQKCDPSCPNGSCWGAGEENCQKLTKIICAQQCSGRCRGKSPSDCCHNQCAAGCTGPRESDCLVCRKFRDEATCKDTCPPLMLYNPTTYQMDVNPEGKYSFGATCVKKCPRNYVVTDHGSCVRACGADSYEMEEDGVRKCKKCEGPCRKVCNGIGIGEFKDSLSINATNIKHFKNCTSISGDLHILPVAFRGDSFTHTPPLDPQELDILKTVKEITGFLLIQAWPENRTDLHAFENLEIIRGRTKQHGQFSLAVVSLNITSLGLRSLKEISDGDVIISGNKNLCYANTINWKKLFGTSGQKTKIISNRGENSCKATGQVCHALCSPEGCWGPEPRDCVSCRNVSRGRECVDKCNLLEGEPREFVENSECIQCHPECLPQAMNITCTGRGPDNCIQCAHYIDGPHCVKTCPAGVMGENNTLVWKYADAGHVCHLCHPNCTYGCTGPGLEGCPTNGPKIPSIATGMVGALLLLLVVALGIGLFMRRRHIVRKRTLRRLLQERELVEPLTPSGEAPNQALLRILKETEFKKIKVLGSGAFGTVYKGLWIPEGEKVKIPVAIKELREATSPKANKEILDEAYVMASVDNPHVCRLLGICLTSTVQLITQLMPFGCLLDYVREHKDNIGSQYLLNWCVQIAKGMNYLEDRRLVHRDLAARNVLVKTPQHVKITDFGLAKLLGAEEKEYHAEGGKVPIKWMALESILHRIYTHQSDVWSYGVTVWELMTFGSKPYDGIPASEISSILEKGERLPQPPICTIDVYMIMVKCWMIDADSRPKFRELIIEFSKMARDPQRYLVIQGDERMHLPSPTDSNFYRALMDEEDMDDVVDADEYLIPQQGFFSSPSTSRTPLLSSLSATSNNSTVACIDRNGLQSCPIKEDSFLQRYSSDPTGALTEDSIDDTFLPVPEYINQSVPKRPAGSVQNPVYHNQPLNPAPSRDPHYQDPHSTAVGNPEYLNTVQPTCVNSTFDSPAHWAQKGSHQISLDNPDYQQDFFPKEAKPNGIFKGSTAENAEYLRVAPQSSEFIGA
Dickkopf-related protein 1 (Homo sapiens), sequence (O94907 whole entry, looked up): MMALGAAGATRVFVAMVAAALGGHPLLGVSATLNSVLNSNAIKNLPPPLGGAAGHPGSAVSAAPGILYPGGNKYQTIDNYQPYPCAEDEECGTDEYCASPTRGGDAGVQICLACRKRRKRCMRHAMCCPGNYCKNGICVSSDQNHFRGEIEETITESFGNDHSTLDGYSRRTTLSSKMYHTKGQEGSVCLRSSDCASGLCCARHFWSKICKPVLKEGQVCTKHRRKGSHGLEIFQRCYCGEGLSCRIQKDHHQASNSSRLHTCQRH
Left-right determination factor 2 (Homo sapiens), sequence (O00292 whole entry, looked up): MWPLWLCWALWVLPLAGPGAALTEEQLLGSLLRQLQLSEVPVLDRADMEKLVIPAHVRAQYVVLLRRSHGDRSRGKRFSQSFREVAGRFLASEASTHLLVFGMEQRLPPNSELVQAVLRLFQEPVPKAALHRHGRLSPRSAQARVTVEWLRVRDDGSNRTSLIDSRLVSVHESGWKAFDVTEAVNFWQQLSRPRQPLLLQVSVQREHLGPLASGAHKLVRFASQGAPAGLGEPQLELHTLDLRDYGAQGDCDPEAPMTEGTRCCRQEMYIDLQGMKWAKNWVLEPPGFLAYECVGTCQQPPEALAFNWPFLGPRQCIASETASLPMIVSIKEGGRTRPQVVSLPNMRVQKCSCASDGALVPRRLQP

SMILES	composite z-score [1]	composite z-score [2]	composite z-score [3]	z-score [4]	composite z-score [5]	composite z-score [6]	composite z-score [7]	composite z-score [8]	composite z-score [9]	composite z-score [10]	composite z-score [11]	z-score [12]	composite z-score [13]	composite z-score [14]	composite z-score [15]	composite z-score [16]	composite z-score [17]	composite z-score [18]	composite z-score [19]	composite z-score [20]
CCCCC(O)C1C=CC2C(=O)NC(=O)C2N1Nc1ccccn1 (stereo not given)	1.1	0.0006	-0.0537	2.17 (inactive)	-0.0249	0.0652	0.207	-0.404	0.0816	0.555	-0.382	-1.11	0.132	-0.0937	-0.466	-0.1	0.25	0.289	0.233	0.275
C=CCC(OC(C)=O)[C@@H]1[C@@H](N(Cc2ccc(-c3cccc(C(F)(F)F)c3)o2)C(=O)c2cccc3ccccc23)c2cc(OCCCO)ccc2N1C(=O)c1ccc2ccccc2c1 (stereo not given in full)	0.542	0.0086	0.256	-0.874 (inactive)	0.119	-1.08	0.142	0.317	0.289	1.2	-0.423	0.0329	-0.382	-0.34	0.17	-0.108	-0.0709	0.0649	0.49	0.108
O=C1OCCC=C[C@H]2OC34C=CCN(c5ccc(Cl)cc5)C(=O)[C@H]3N(CCO)C(=O)[C@@H]4C12 (stereo not given in full)	-0.358	-0.208	0.266	-0.343 (inactive)	-0.45	-0.695	-0.723	-0.683	-0.568	-1.16	-0.646	0.318	-1.34	-0.585	-0.1	-0.239	-0.262	-0.274	-0.855	-0.957
CN(C)CCCCNC(=O)[C@H]1C[C@H]2C(=O)N[C@@H](Cc3ccccc3)C(=O)N2[C@H]1c1cccc(OCCO)c1	1.2	-0.336	0.336	-1.9 (inactive)	-0.407	-1.51	0.0459	0.198	0.574	-0.272	-1.49	-0.251	0.0071	-0.545	0.0005	-0.217	0.251	-0.338	0.0886	0.336
C=C(C(=O)CC[C@@H](OC(C)=O)c1cccc(OCCO)c1)C(C)C	1.24	-0.136	0.114	2.37 (inactive)	0.0186	-0.664	-0.649	-0.0718	-0.375	1.35	0.974	-3.23	-0.865	-0.35	-0.94	-0.0276	-0.223	-0.0863	0.847	0.221
COc1ccc([Si](C)(C)[C@H]2[C@H](CCn3cc([C@H](O)c4ccccc4)nn3)O[C@@]3(C(=O)N(c4ccccc4)c4ccccc43)[C@@H]2C)cc1	0.459	-0.125	0.0759	-0.299 (inactive)	0.355	-0.44	-0.166	0.34	-0.0331	-0.168	0.323	-2.91	-0.202	-0.0353	0.82	-0.1	-0.2	-0.143	-0.179	0.0509
C=CC[C@]1(C(=O)N(C)C)COC(c2ccc(OCCCO)cc2)=N1	1.6	0.98	1.26	-0.858 (inactive)	0.772	0.248	-0.737	-0.438	-0.0393	0.465	0.326	1.55	-0.616	2.62	-0.372	-0.113	0.334	-0.246	2.09	0.113
C=C(CCCC)/C(=C/C[C@H](OC(C)=O)c1cccc(OCCO)c1)c1cc(C(=O)OC)ccc1OC	0.286	-0.197	-0.096	-0.325 (inactive)	0.148	-0.157	-0.842	-0.574	-0.344	0.518	-0.323	-1.95	-0.277	-0.343	-1.12	-0.0721	0.0062	0.257	0.455	-0.0712
CO[C@H]1O[C@H](CO)[C@@H](OC(=O)Nc2ccccc2)[C@@H]2OC(=O)[C@H](Cc3ccccc3)C/C=C/C[C@@H](Cc3ccccc3)C(=O)O[C@@H]12	1.46	0.273	0.651	-0.724 (inactive)	1.04	0.56	0.0366	0.877	0.048	1.14	1.04	-3.45	0.587	1.68	-0.123	-0.0545	0.0639	0.696	1.07	0.269
COC(=O)[C@]1(CO)N=C(c2ccc(OCCCO)cc2)O[C@@H]1c1ccccc1CN=[N+]=[N-]	0.853	0.109	0.292	0.706 (inactive)	0.0716	0.421	-0.237	0.0239	0.102	0.193	-0.0942	0.606	-0.266	-0.738	-0.0036	-0.145	0.0611	-0.0007	0.751	-0.0756
COCCCNC(=O)[C@@H]1c2ccccc2C(=O)N(C2CCCCC2)[C@H]1c1ccc(CO)cc1	1.2	0.164	0.864	0.0373 (inactive)	-0.779	-1.82	-1.22	-0.849	-1.54	-0.0501	-0.093	-1.27	-1.22	-0.28	0.716	-0.124	-0.0769	-0.0633	1.25	-1.08
CCOC(=O)C1=CCC(c2cc3ccccc3[nH]2)N(S(=O)(=O)c2ccccc2[N+](=O)[O-])C1 (stereo not given)	0.984	0.225	-0.006	-0.365 (inactive)	0.696	0.565	-0.106	0.319	-0.117	0.722	0.833	-1.86	-0.335	-0.115	-0.472	0.0839	0.0121	-0.142	0.161	1.97
